# Measurements taken from ChEMBL document CHEMBL1961873, “Compounds: GSK PKIS; Assays: Nanosyn kinase panel” (2012).
# Assays:
# [1] = target: Sphingosine kinase 1 (Homo sapiens) (UniProt Q9NYA1); details: at 1 µM;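 also: mean SPHK1 inhibition value reported from the GSK PKIS kinase panel screen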
# [2] = target: T1, Sphingosine kinase 2 (Homo sapiens) (UniProt Q9NRA0); details: at 0.1 µM
# T1 sequence (whole entry): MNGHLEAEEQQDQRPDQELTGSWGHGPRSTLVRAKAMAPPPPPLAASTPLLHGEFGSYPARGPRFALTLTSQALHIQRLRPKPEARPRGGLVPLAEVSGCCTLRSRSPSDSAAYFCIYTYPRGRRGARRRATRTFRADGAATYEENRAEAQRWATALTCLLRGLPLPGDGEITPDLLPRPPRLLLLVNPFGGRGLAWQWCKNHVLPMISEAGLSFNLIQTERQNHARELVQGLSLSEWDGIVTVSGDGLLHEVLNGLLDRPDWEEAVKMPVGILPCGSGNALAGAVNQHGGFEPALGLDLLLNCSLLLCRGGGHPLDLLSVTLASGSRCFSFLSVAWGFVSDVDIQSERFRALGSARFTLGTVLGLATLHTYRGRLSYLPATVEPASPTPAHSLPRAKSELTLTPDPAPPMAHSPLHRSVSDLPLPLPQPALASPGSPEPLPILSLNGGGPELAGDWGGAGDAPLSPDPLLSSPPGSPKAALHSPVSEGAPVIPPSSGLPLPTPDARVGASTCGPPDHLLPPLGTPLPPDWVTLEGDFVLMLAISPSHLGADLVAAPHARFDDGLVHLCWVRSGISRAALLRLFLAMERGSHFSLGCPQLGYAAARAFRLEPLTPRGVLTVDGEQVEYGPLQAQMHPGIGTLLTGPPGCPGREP
# [3] = target: T1, Sphingosine kinase 2 (Homo sapiens); details: at 1 µM
# [4] = target: Casein kinase II subunit alpha (Homo sapiens) (UniProt P68400); details: at 0.1 µM
# [5] = target: Casein kinase II subunit alpha (Homo sapiens) (UniProt P68400); details: at 1 µM
# [6] = target: T2, Inhibitor of nuclear factor kappa-B kinase subunit alpha (Homo sapiens) (UniProt O15111); details: at 0.1 µM
# T2 sequence (whole entry): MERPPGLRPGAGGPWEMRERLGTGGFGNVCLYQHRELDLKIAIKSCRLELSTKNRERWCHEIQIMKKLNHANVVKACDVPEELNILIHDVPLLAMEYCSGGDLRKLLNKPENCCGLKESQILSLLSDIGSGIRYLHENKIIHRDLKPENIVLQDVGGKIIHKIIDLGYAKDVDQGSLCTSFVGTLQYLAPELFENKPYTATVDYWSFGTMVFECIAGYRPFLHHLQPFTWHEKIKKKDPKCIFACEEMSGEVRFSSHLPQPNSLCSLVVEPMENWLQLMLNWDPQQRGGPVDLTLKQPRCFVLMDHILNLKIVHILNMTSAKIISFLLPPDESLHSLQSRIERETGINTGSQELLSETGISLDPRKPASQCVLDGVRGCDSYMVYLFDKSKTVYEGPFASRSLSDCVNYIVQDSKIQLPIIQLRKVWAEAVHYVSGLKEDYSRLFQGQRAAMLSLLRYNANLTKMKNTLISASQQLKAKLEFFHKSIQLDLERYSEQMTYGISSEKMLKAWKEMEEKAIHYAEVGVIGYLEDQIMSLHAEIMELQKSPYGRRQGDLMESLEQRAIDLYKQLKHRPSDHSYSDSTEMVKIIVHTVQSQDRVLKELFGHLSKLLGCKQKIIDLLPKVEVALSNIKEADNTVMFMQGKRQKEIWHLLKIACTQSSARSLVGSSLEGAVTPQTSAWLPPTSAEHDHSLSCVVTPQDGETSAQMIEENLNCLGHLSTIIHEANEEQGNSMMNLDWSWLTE
# [7] = target: T2, Inhibitor of nuclear factor kappa-B kinase subunit alpha (Homo sapiens); details: at 1 µM
# [8] = target: T3, Inhibitor of nuclear factor kappa-B kinase subunit beta (Homo sapiens) (UniProt O14920); details: at 0.1 µM
# T3 sequence (whole entry): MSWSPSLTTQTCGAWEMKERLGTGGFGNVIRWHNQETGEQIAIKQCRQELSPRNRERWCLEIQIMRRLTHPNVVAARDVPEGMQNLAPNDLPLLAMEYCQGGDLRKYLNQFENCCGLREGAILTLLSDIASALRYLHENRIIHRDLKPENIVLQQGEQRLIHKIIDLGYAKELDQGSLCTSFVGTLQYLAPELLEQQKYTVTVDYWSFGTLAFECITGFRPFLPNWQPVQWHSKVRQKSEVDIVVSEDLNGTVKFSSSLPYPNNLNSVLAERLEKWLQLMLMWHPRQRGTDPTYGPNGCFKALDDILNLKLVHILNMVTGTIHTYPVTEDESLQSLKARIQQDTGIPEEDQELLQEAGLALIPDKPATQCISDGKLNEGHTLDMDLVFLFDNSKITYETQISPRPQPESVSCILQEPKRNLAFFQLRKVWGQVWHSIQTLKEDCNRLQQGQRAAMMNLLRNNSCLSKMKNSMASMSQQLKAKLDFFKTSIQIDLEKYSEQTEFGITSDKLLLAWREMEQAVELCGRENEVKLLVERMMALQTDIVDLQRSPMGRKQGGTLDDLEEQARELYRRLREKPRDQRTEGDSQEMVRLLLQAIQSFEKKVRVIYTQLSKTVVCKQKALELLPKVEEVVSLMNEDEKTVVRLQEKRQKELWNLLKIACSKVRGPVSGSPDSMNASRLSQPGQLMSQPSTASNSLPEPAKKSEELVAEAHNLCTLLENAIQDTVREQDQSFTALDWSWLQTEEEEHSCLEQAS
# [9] = target: T3, Inhibitor of nuclear factor kappa-B kinase subunit beta (Homo sapiens); details: at 1 µM
# [10] = target: T4, Inhibitor of nuclear factor kappa-B kinase subunit epsilon (Homo sapiens) (UniProt Q14164); details: at 0.1 µM
# T4 sequence (whole entry): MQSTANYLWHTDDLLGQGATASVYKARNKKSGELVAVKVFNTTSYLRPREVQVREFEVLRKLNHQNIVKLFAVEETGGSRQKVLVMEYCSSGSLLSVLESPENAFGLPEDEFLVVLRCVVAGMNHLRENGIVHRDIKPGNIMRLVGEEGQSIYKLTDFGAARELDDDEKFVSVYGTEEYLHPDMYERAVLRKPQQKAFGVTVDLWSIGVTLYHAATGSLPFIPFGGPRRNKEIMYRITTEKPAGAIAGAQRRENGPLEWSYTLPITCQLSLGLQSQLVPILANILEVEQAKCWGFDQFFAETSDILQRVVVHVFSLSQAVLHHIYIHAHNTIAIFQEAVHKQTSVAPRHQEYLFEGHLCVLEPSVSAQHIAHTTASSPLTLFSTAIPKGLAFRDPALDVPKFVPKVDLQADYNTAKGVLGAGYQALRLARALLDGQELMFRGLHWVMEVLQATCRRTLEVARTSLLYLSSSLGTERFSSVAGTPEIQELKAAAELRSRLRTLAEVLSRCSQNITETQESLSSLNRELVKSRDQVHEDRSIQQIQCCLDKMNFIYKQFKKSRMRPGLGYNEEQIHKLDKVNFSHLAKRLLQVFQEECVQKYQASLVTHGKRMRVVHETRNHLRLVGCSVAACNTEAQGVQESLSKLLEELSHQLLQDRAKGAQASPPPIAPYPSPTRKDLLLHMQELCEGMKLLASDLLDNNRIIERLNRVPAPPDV
# [11] = target: T4, Inhibitor of nuclear factor kappa-B kinase subunit epsilon (Homo sapiens); details: at 1 µM
# [12] = target: T5, Serine/threonine-protein kinase Nek1 (Homo sapiens) (UniProt Q96PY6); details: at 0.1 µM
# T5 sequence (whole entry): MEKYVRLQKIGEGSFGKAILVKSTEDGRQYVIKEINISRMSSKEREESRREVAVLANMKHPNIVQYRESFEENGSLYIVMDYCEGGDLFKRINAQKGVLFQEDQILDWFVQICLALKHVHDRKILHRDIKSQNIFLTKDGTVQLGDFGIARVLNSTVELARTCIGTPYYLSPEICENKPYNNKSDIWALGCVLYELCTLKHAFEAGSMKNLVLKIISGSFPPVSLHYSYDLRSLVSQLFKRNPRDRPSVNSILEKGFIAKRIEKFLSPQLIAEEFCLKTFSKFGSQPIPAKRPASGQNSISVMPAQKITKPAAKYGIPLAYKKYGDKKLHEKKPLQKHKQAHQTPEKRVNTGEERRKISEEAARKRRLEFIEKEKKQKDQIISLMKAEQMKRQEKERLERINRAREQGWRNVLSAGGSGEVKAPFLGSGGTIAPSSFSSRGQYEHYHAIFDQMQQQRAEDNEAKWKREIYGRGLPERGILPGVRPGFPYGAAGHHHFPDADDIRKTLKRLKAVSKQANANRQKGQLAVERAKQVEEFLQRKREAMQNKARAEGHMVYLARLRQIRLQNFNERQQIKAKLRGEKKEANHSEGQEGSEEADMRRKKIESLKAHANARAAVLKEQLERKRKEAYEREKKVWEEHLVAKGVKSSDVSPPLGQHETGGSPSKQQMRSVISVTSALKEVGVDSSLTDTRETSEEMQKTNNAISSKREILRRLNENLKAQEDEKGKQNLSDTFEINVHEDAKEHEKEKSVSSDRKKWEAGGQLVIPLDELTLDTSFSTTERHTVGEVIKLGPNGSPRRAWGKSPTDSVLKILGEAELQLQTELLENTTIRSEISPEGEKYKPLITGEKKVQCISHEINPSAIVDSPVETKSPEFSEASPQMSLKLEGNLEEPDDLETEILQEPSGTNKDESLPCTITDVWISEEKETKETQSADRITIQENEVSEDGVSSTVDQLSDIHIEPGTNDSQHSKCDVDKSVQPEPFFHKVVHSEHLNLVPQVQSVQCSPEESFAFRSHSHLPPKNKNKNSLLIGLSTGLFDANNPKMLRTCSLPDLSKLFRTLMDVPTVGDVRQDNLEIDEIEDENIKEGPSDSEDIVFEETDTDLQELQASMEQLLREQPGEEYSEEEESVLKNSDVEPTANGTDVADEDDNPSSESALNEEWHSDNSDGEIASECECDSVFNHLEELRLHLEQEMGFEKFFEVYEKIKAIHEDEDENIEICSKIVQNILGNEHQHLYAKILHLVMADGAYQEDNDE
# [13] = target: T5, Serine/threonine-protein kinase Nek1 (Homo sapiens); details: at 1 µM
# [14] = target: T6, Serine/threonine-protein kinase Nek2 (Homo sapiens) (UniProt P51955); details: at 0.1 µM
# T6 sequence (whole entry): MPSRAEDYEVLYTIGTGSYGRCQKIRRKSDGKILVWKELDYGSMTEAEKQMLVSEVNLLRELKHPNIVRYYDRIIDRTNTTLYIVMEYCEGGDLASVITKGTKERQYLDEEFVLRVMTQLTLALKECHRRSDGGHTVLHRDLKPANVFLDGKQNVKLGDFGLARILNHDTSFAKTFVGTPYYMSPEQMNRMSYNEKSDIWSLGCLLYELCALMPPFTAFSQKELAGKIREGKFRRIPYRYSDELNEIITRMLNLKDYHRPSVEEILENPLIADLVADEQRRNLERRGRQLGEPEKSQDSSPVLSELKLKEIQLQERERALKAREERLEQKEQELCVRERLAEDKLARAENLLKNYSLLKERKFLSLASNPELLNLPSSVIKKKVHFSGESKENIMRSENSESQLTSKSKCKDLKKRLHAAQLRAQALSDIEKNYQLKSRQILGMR
# [15] = target: T6, Serine/threonine-protein kinase Nek2 (Homo sapiens); details: at 1 µM
# [16] = target: Serine/threonine-protein kinase Nek6 (Homo sapiens) (UniProt Q9HC98); details: at 0.1 µM
# [17] = target: Serine/threonine-protein kinase Nek6 (Homo sapiens) (UniProt Q9HC98); details: at 1 µM
# [18] = target: Serine/threonine-protein kinase Nek7 (Homo sapiens) (UniProt Q8TDX7); details: at 0.1 µM
# [19] = target: Serine/threonine-protein kinase Nek7 (Homo sapiens) (UniProt Q8TDX7); details: at 1 µM
# [20] = target: T7, Serine/threonine-protein kinase Nek9 (Homo sapiens) (UniProt Q8TD19); details: at 0.1 µM;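 also: reported value is the mean percent inhibition of NEK9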
# T7 sequence (whole entry): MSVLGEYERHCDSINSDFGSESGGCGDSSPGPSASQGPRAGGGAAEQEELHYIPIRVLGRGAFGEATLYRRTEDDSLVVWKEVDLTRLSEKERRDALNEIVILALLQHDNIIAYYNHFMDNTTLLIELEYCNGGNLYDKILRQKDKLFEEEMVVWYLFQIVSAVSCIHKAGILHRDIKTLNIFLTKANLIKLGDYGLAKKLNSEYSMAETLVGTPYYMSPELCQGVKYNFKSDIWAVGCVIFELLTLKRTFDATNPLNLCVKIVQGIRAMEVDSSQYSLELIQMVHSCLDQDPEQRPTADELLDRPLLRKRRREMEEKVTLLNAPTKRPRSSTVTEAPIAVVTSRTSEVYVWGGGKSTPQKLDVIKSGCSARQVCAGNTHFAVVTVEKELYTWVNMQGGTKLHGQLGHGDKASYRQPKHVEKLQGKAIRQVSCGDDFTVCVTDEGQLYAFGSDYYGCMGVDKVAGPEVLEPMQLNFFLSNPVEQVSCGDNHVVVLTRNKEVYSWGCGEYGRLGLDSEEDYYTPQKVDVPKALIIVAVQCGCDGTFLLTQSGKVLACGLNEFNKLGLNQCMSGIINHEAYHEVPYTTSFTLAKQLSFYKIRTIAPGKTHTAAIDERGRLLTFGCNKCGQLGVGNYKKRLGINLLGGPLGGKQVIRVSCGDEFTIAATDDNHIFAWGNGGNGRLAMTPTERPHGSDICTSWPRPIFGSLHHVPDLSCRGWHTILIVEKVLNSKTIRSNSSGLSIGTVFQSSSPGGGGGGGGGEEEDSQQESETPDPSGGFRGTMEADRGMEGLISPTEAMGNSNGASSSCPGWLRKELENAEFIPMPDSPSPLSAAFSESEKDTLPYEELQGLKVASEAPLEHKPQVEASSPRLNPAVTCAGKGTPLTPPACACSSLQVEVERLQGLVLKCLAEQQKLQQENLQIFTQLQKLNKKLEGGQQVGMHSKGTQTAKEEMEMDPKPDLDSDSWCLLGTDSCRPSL
# Chain of Casein kinase II subunit alpha (Homo sapiens) (P68400 whole entry, looked up): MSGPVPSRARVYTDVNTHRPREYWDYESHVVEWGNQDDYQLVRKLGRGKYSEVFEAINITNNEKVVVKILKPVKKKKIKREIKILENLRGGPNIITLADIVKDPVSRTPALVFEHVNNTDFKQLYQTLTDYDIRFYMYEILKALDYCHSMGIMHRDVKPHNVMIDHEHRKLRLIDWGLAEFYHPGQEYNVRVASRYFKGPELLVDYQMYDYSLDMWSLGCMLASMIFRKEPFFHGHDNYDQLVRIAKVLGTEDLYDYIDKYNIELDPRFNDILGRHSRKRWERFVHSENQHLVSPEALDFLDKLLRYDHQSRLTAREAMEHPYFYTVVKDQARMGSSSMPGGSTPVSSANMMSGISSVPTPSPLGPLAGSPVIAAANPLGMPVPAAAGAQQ
# Chain of Serine/threonine-protein kinase Nek7 (Homo sapiens) (Q8TDX7 whole entry, looked up): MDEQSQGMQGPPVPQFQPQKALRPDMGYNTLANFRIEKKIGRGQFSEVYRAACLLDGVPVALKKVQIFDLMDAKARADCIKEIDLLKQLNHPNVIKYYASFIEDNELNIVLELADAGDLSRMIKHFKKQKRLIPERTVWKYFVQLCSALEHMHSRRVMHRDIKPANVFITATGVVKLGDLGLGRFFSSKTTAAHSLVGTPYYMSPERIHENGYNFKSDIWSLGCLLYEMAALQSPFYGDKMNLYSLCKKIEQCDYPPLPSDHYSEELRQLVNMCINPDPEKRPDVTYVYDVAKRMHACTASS
# Chain of Serine/threonine-protein kinase Nek6 (Homo sapiens) (Q9HC98 whole entry): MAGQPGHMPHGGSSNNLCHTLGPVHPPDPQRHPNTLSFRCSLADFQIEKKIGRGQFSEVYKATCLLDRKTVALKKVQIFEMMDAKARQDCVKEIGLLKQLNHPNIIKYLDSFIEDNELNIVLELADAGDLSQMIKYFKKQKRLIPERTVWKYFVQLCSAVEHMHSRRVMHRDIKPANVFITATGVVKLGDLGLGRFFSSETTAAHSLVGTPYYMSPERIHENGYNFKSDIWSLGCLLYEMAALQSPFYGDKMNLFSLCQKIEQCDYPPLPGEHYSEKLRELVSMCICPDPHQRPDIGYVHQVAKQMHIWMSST
# Chain of Sphingosine kinase 1 (Homo sapiens) (Q9NYA1 whole entry): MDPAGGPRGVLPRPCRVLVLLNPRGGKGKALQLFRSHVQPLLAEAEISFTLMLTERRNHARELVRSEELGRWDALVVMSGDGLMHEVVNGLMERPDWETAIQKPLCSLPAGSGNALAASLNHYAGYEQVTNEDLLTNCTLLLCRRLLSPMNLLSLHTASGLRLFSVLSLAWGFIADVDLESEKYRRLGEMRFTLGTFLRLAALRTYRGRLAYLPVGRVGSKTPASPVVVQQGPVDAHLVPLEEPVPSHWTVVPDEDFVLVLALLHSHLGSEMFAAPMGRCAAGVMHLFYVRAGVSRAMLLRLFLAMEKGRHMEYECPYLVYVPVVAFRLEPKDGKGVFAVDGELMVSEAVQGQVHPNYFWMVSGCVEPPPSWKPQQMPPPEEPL
compound,measurement,setting,value
CCS(=O)(=O)c1ccc(OC)c(Nc2ncc(-c3cccc(F)c3)o2)c1,inhibition,[1],0.12%
same,inhibition,[2],-0.46%
same,inhibition,[3],0%
same,inhibition,[4],15.4%
same,inhibition,[5],46.8%
same,inhibition,[6],9.53%
same,inhibition,[7],11%
same,inhibition,[8],6.88%
same,inhibition,[9],9.91%
same,inhibition,[10],10.8%
same,inhibition,[11],8.87%
same,inhibition,[12],4.05%
same,inhibition,[13],5.27%
same,inhibition,[14],6.14%
same,inhibition,[15],7.08%
same,inhibition,[16],-1.8%
same,inhibition,[17],1.24%
same,inhibition,[18],4.07%
same,inhibition,[19],0.27%
same,inhibition,[20],7.49%
